# Source: PubChem BioAssay
# In the library only some 2.8% were active in any assay of this set; here they are far more common.
# DRD3 antagonist: D3 dopamine receptor (human) antagonism | D3R cells, DiscoveRx beta-arrestin luminescence, antagonist mode; active compounds read low | P35462 | max response, negative = inhibition, % | 360,000 tested, 2.5% active; in the data active means max response below about -50%; inconclusive means no clear call, values can overlap the other calls
# Target sequence (P35462 whole entry, looked up): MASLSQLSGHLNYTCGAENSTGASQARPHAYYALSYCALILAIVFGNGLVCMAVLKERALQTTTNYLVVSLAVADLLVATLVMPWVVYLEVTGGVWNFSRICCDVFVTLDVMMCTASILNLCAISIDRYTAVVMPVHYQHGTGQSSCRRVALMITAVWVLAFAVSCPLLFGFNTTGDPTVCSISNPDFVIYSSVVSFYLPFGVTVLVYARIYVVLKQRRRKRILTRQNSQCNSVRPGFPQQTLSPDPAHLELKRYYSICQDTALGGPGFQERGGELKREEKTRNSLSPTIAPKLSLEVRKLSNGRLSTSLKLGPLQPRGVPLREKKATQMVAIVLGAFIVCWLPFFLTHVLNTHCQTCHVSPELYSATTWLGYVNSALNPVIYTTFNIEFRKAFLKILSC
#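 Cells plated overnight at 1500 cells/well, then exposed to library compounds with dopamine controls for 90 minutes at 37 degrees C. DiscoveRx reagent added for 30–60 minutes at room temperature; luminescence read, quantitative HTS format.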
# pAkt inh: Akt phosphorylation inhibition | Neuro2A IGF-stimulated pAkt S473 HTRF, 20 min; active compounds read low | activity change, % for hits at 50 µM | 360,000 tested, 0.32% active; in the data active means activity change below about -80%; inconclusive means mostly about -51% to -80%
#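 Neuro2A cells (4,500/well, DMEM with 0.5% FBS) were treated with compound at a single 50 µM final concentration, stimulated with 6 nM IGF for 20 min at 37 °C, and lysed. Phospho-Akt Ser473 was read by HTRF as 665/615 ratio ×10^4.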
# LDHA block: blocks human lactate dehydrogenase A. P00338. purified LDHA, NADH/diaphorase-resazurin fluorescence; active compounds read low. activity change, % (values are at about 110 or 230 µM). 480,000 tested, 0.15% active; in the data active means activity change below about -30%; inconclusive means mostly about -25% to -30%
#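 Human LDH5 (2 nM) was incubated with 0.06 mM NADH and 0.2 mM pyruvate for 5 min at room temperature in Tris pH 7.4. Remaining NADH was coupled through diaphorase/resazurin, and resorufin fluorescence was read at 0 and 20 min.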
# RGS4 inh: blocks human RGS4-accelerated GTP hydrolysis; 390,000 tested, 0.039% active; Transcreener GDP fluorescence polarization, RGS4-accelerated GTP hydrolysis; P49798; Potency, µM (highest dose often 114 µM), actives largely listed as inhibitors; active means well fitted inhibition curve with a large enough effect; inconclusive means small, poorly fitted or top-dose-only effect; inactive means no such curve, though single readings can be large or run the other way; further: nearly all actives have a fitted effect of over 75% in size
# Target sequence (P49798 whole entry, looked up): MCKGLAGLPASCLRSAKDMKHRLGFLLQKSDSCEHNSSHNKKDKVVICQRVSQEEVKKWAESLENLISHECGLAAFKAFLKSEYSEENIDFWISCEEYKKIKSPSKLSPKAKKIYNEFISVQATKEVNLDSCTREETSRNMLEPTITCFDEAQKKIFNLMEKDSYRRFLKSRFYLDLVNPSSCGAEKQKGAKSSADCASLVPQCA
#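 MLSMR compounds (23 nl, pin-transferred) preincubated 10 min at room temperature with a 500nM (2x) first reagent, then RGS4 at 900nM (2x) plus Transcreener GDP mix added; fluorescence polarization (620/688 nm) read before and after 90 min at 30 °C.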
# PI4K2A inh: PI4K2A (human) kinase inhibition; Q9BTU6; purified PI4K2A, ADP-Glo luminescence, 1 h; active compounds read low; activity change, negative = inhibition, % at 76.9 µM; 420,000 tested, 0.13% active; AID 1346378; in the data active means activity change below about -50%; inconclusive means mostly about -30% to -49%
#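 PI4K2A activity was measured by ADP-Glo luminescence: enzyme (4 ug/mL stock) and phosphatidylinositol (1.2 mM stock) in Tris pH 7.5/MgCl2/EGTA/Triton X-100 buffer were reacted with ATP (300 microM stock) for one hour at ambient temperature.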
# DRD3 agonist: activates the human D3 dopamine receptor; P35462; D3R DiscoveRx beta-arrestin cells, luminescence, 90 min; max activation, %; AID 652048; 410,000 tested, 0.58% active; in the data active means max activation above about 30%
#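 Cells at 1500/well, incubated overnight, then treated with pinned compounds (dopamine as control) for 90 min at 37 degrees C. DiscoveRx reagent added for 30 - 60 minutes at room temperature; luminescence read.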
# A number is an active result; 0 = inactive; ? = inconclusive; - = no result given; [ ] = dose if it differs, or a comment.
SMILES,DRD3 antagonist,pAkt inh,LDHA block,RGS4 inh,PI4K2A inh,DRD3 agonist
CC1CC(C)CN(CCOCCSc2ccccc2)C1 (configuration not stated),-73,0,0,0,0,0
O=C1Oc2ccccc2C(=O)/C1=C/N1CCN(c2ccccc2F)CC1,-59,0,0,0,0,0
Cc1cc(O)c(C=O)c2c1C(=O)Oc1c(CO)c(O)c3c(c1O2)C(O)OC3=O (configuration not stated),0,0,0,0,-84.8,0
C=CCc1ccccc1OCCn1ccnc1,-52,0,0,0,0,0
CN(C)CCCNC(=O)N1c2ccccc2C=Cc2ccccc21,-52.5,0,0,?,0,0
CC(C)CNC(=O)COC(=O)c1c2c(nc3ccccc13)/C(=C/c1cccs1)CC2,0,0,0,0,0,0
COc1cc(NC(=O)CCN2CCN(c3ccccc3)CC2)cc(OC)c1,-,-,-,0,-,-
COc1ccc(OC)c(NC(=O)CCN2CCN(c3ccccc3OC)CC2)c1,-84,0,0,0,0,0
Cc1cc(C(F)F)n2ncc(C(=O)NC3CCCCCC3)c2n1,-52,0,0,0,0,0
COc1ccc(CCC(=O)NC2CC(=O)N(c3ccc(C)cc3)C2)cc1 (configuration not stated),-,-,0,0,0,71
CCOC(=O)C1(CCOc2ccccc2)CCN(Cc2ccc(O)cc2)CC1,?,0,0,0,0,0
CCNc1c(NC(=O)Nc2ccc(Cl)cc2)c(=O)oc2ccccc12,-,-,0,-,-,-
CCOC(=O)N1CCN(Cc2ccccn2)CC1,?,-104.7%,?,0,0,0
COc1cccc(NS(=O)(=O)c2ccc(S(=O)(=O)N3CCOCC3)cc2)c1,0,0,0,0,0,39.9
CC(O)c1ccc(-c2ccc(CNCc3ccccn3)o2)cc1 (configuration not stated),-,-,0,-,-,-
CCCCNC(=O)c1onc(CSc2ccncc2)c1C(=O)NCCCC,0,0,0,0,0,59.3
CCOC(=O)c1c(CC(C)C)csc1NC(=O)COC(=O)c1ccc(O)cc1,0,0,0,0,0,35.7
CCOc1cc(/C=N/Nc2cc(C)nc(-n3nc(C)cc3C)n2)ccc1O,-174.9,0,0,0,0,0
C=C(C)CN(CC)C(=O)CCc1ccco1,-,-,0,-,-,-
O=C(NCc1ccc(F)cc1)c1[nH]c(C(F)(F)F)nc1-c1ccccc1,0,0,0,-,0,0
OC(CNC1CCCC1)COc1ccc(-c2ccccc2)cc1 (configuration not stated),0,0,0,0,0,0
CCC(=O)N1CCc2ccccc21,-,-,0,-,-,-
Cc1c(C)n(C)c2ccc(C(=O)NCCCN3CCN(c4ccccc4F)CC3)cc12,-82,0,0,0[11.4 µM],0,0
CC(C)(CC(=O)O)CC(=O)Nc1cccc2ccccc12,-,-,0,-,-,-
CC(C)=CC(=O)Nc1sccc1C#N,-,-,0,-,-,-
SMILES,DRD3 antagonist,pAkt inh,LDHA block,RGS4 inh,PI4K2A inh,DRD3 agonist
CCOc1ccc(Nc2nc(-c3ccccc3)c(C(=O)Nc3cccnc3)s2)cc1,-,-,0,-,-,-
CCN1CCc2c(sc3c2c(=O)n(-c2ccc(Cl)cc2)c(=O)n3CCN(C)C)C1,-,-,0,-,-,-
O=C(C1COc2cc(S(=O)(=O)NCc3ccc4c(c3)OCO4)ccc2O1)N1CCCCC1 (configuration not stated),-,-,0,-,-,-
CC(OC(=O)/C=C/c1cccc2cccnc12)C(=O)Nc1ccccc1 (configuration not stated),-,-,0,-,-,-
O=C(NCCCCNC(=O)c1cccs1)c1cccs1,0,0,0,0,0,0
COc1cc(N)c2ncccc2c1Br,0,0,0,0,-52,0
O=C(CC(=O)NCCc1ccccc1)NCCc1ccccc1,0,0,0,0,0,0
Cc1nn(-c2ccccc2)c(NC(=O)c2cccs2)c(-c2ccccc2Cl)c1=O,-59.2,0,0,0,0,0
O=C1c2ccccc2[C@@H]2C[C@@H](O)[C@H](Nc3cccc4ccccc34)CCN12,-55.9,0,0,0,0,0
Cc1ccc(NC(=O)COC(=O)c2cccc3c2C(=O)c2ccccc2C3=O)c(C)c1,0,0,0,0,0,0
CC(C)(c1ccc(O)cc1)c1ccc(Cl)cc1,-,-,0,-,-,-
Cc1cc(/C=C2\SC(=S)NC2=O)c(C)[nH]1,0,0,0,0,0,0
CCOC(=O)C1(CCc2ccccc2)CCN(Cc2ccc(O)cc2)CC1,-57.1,0,0,0,0,0
CC(=O)Nc1ccc(C(=O)OCC(=O)c2cccc([N+](=O)[O-])c2)cc1,0,0,0,0,0,0
O=C(Cn1ncc(Cl)c(Cl)c1=O)NC(=O)NC1CCCCC1,-68,0,0,0,0,0
CCc1cccc(C)c1NC(=O)c1ccc(CN2CCc3ccccc3C2)cc1,-72,0,0,0,0,0
O=C1c2ccccc2C(=O)C1c1ccc(F)cc1,-,-,-,-,-,61.9
Cc1ccccc1NC(=O)CN1C(=O)N/C(=C\c2ccccc2OCc2ccc(C(=O)O)cc2)C1=O,0,0,0,?,-50.8,0
O=C(c1ccco1)N1CCN(C2CCCC2)CC1,-74.2,0,0,0,0,0
O=C(Cn1ncc(Cl)c(Cl)c1=O)c1ccc2c(c1)OCCO2,-54,0,0,0,0,0
Cc1ccc(-n2c(SCC(=O)Nc3ccc(Br)cc3F)nc3c(=O)[nH]cnc32)cc1,-,-,0,-,-,-
Cc1cccc(N(C)C(=S)Oc2ccc3ccccc3c2)c1,-65,0,0,0,0,0
CCOc1ccccc1NC(=O)CC1Nc2cc(C)c(C)cc2NC1=O (configuration not stated),0,0,0,0,0,0
O=C(O)c1cc(N2C(=O)C3CC=CCC3C2=O)ccc1NCc1cccnc1 (configuration not stated),0,-116.0%,0,0,0,0
COc1ccc(N(C(=O)c2ccco2)C(C(=O)NC2CCCCC2)c2cccs2)cc1OC (configuration not stated),0,0,0,0,0,0
SMILES,DRD3 antagonist,pAkt inh,LDHA block,RGS4 inh,PI4K2A inh,DRD3 agonist
CCCCn1c(SCC(=O)NCc2ccccc2)nc2ccc(N3CCOCC3)cc2c1=O,0,0,0,0,0,34.0
CCOC(=O)CSc1ncnc2c1sc1nc(N3CCOCC3)c3c(c12)CCCC3,0,-84%,0,0,0,61
O=C(OCCN1CCCCC1)c1ccc(Cl)cc1,-78.2,0,0,0,0,0
Cc1c(C)n(C)c2ccc(C(=O)NCCCN3CCCC3)cc12,0,0,0,0,0,0
O=C(c1ccc(Cn2cncn2)cc1)N1CCN(c2ccccc2)CC1,-,-,0,-,-,-
COc1cc(/C=C/C(=O)OCCOc2ccc(Br)cc2)ccc1O,-,-,0,-,-,-
CCCCC1=CC2=C(c3ccco3)C(=O)C(C)(OC(=O)c3ccc(OC)cc3)C(=O)C2=CN1CC1CC1 (configuration not stated),-64.4,0,0,0,0,0
